Source: PubChem BioAssay (NCATS)
Inconclusive results are not listed. Active and inactive are the calls of the source. Unless noted, calls come from the whole dose curve; as a rule, active = well fitted curve in the direction sought with a large enough effect; inconclusive = small, poorly fitted or top-dose-only effect, or another doubt; inactive = no such curve, though single readings can be large; an effect the other way counts as inactive or inconclusive.

Columns and labels:
[1] = Primary fluorescence-based thiol-reactive (MSTI) qHTS assay for identification of artifact compounds. (AID 1845221);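 note: thiol-reactive compounds lower the probe fluorescence signal; nearly all actives have a fitted effect of over 65% in size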
How it was run: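 Compounds were incubated 1 h at room temperature in the dark with the MSTI probe (4 uM) in PBS pH 7.4, 2% DMSO. Signals were normalized between Acetyl-MSTI and MSTI.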

[2] = Primary redox qHTS assay for identification of artifact compounds. (AID 1845223);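 note: 0% = DMSO and 100% = reference compound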
How it was run: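 Redox-cycling detection via DTT (250 uM final) oxidation coupled to Amplex Red (25 uM)/HRP (250 mU/mL) in HBSS. 15 min preincubation plus 30 min after DTT, room temperature. Ex/Em 525/598 nm; 4-parameter Hill fit against DMSO and 10 uM DA3003.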

[3] = system: HaCat; assay: Cytotoxic Profiling of Annotated Libraries Using Quantitative High-Throughput Screening (AID 1296008); details: Five cell lines viability, CellTiter-Glo ATP luminescence, 48-72 h; max response: stronger effect = lower value; note: nearly all actives have a fitted effect of over 60% in size; note: potency is the fitted concentration of half-maximal effect; for max response: % is set by controls: 0 for no effect and ±100 for the full control effect
How it was run: (§1)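 Compounds were pin-transferred onto cells and incubated 48 or 72 hr at 37 degree Celsius, 95% humidity. CellTiter-Glo was added, plates sat 10 min at room temperature, then ATP-coupled luminescence was imaged as the viability read-out.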

[4] = system: CRL-7250; assay: qHTS assay to identify novel small-molecules to repurpose for Merkel cell carcinoma treatment (AID 1296009); details: MCC and control cell lines, CellTiter-Glo viability, 72 h; series mostly up to 92 µM; note: nearly all actives have a fitted effect of over 60% in size
How it was run: (§2)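 Viability readout: ATP luminescence (CellTiter-Glo) after 72 hr drug exposure at 37 degree celsius. Dose-response format was 8 points for NPC and 11 points for MIPE; data normalized to in-plate controls.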

[5] = system: HACAT; assay: as above; details: MCC and control cell lines, CellTiter-Glo viability, 72 h; at 44.8 µM (top of the series) unless noted
How it was run: as §2

[6] = system: SKOV3; assay: Primary qHTS to identify gynecologic anti-cancer compounds using libraries of approved drugs and bioactive compounds (AID 1345084); details: Gynecologic cancer cell panel viability, ATPlite luminescence, 48 h; series mostly up to 57.5 µM; note: nearly all actives have a fitted effect of over 55% in size; note: potency is the fitted concentration of half-maximal effect; for activity change, negative = cytotoxicity: % is set by controls: 0 for no effect and ±100 for the full control effect
How it was run: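 Luminescence from the ATPlite ATP-monitoring reagent indicates viable cell number; lower signal means cytotoxicity. Cells received compound 16 h after seeding and were exposed for 48 h across five concentrations.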

[7] = system: KB-3-1; assay: Cytotoxic Profiling of Annotated Libraries Using Quantitative High-Throughput Screening (AID 1296008); details: Five cell lines viability, CellTiter-Glo ATP luminescence, 48-72 h; max response: stronger effect = lower value; note: nearly all actives have a fitted effect of over 60% in size; note: potency is the fitted concentration of half-maximal effect; for max response: % is set by controls: 0 for no effect and ±100 for the full control effect
How it was run: as §1

[8] = system: Zika virus NS2B-NS3 protease (unlinked complex); assay: Primary screen GU Rhodamine qHTS for Zika virus inhibitors: Unlinked NS2B-NS3 protease assay (AID 1347159)
How it was run: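 Percent inhibition came from the 15-min rise in Rhodamine110 fluorescence (1.5 microM substrate, ~15% conversion), normalized to no-inhibitor and no-enzyme wells and Hill-fitted. Unlinked protease, 25 nM, pH 8.0 Tris buffer; compounds up to 114 microM, 15-min preincubation.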

[9] = Primary qHTS for inhibitors of nuclear receptor binding SET domain protein 2 (NSD2) in an isogenic RCH-ACV NSD2 p.E1099K mutant (9B) (AID 1645876); note: nearly all actives have a fitted effect of over 70% in size; note: potency is the fitted concentration of half-maximal effect
[10] = Primary qHTS for inhibitors of nuclear receptor binding SET domain protein 2 (NSD2) in an RCH-ACV wild type WT cells (2C) (AID 1645877); note: nearly all actives have a fitted effect of over 70% in size; note: potency is the fitted concentration of half-maximal effect
[11] = system: HEK293; assay: Cytotoxic Profiling of Annotated Libraries Using Quantitative High-Throughput Screening (AID 1296008); details: Five cell lines viability, CellTiter-Glo ATP luminescence, 48-72 h; max response: stronger effect = lower value; note: nearly all actives have a fitted effect of over 60% in size; note: potency is the fitted concentration of half-maximal effect; for max response: % is set by controls: 0 for no effect and ±100 for the full control effect
How it was run: as §1

[12] = P-glycoprotein substrates identified in KB-3-1 adenocarcinoma cell line, qHTS therapeutic library screen (AID 1346986); note: nearly all actives have a fitted effect of over 60% in size
How it was run: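 72 h cell-killing screen, 500 cells/well, CellTiter-Glo luminescence. Paired lines KB-3-1/KB-8-5-11; P-gp dependence checked by tariquidar co-treatment and HEK-293 MDR-19 versus empty-vector cells.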

[13] = system: NIH3T3; assay: qHTS assay to identify novel small-molecules to repurpose for Merkel cell carcinoma treatment (AID 1296009); details: MCC and control cell lines, CellTiter-Glo viability, 72 h; at 44.8 µM (top of the series) unless noted; note: nearly all actives have a fitted effect of over 60% in size
How it was run: as §2

[14] = qHTS drug screen for cell cycle checkpoint inhibitors in PARPi-resistant BRCA-mutant ovarian cancer cell lines. (AID 1963452; calls by dose curve); details: PEO1/OlaR viability, CellTiter-Glo luminescence, 96 h, stronger effect = lower value
How it was run: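 PEO1, PEO4 and PEO1/OlaR ovarian cancer cells, 600 per well, exposed 96 h at 37C to a dilution series. Viability read by CellTiter-Glo luminescence, normalized to DMSO and empty wells; activity summarized as Z-AUC.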

[15] = target: Catechol O-methyltransferase (Homo sapiens) (UniProt P21964); assay: Confirmatory Screen for Target Class Profiling of Small Molecule Inhibitors of Methyltransferases (AID 1745852; calls by dose curve); details: MTase-Glo luminescence, SAH detection, recombinant enzyme; measured here: COMT max response; stronger effect = lower value
Chain of Catechol O-methyltransferase (Homo sapiens) (P21964 whole entry, looked up): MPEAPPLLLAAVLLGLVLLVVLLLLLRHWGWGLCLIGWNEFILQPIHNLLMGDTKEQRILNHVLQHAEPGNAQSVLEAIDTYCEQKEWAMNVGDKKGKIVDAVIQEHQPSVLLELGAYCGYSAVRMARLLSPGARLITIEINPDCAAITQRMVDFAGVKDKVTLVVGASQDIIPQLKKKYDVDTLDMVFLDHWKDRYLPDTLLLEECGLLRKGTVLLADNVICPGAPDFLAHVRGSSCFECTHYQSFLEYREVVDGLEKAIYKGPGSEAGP

[16] = target: Guanidinoacetate N-methyltransferase (Homo sapiens) (UniProt Q14353); assay: as above; details: activity change, negative = inhibition: at 57.3 µM (top of the series) unless noted
[17] = target: Nicotinamide N-methyltransferase (Homo sapiens) (UniProt P40261); assay: as above; details: MTase-Glo luminescence, SAH detection, recombinant enzyme; measured here: NNMT max response; stronger effect = lower value
Chain of Nicotinamide N-methyltransferase (Homo sapiens) (P40261 whole entry, looked up): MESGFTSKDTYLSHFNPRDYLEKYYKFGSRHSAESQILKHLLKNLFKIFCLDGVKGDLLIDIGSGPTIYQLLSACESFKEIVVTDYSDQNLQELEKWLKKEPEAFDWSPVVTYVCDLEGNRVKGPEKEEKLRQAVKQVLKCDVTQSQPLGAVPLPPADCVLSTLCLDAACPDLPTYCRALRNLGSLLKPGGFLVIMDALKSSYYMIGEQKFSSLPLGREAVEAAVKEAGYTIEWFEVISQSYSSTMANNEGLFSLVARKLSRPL

[18] = target: Phenylethanolamine N-methyltransferase (Homo sapiens) (UniProt P11086); assay: as above; details: MTase-Glo luminescence, SAH detection, recombinant enzyme; measured here: PNMT max response; stronger effect = lower value
Chain of Phenylethanolamine N-methyltransferase (Homo sapiens) (P11086 whole entry, looked up): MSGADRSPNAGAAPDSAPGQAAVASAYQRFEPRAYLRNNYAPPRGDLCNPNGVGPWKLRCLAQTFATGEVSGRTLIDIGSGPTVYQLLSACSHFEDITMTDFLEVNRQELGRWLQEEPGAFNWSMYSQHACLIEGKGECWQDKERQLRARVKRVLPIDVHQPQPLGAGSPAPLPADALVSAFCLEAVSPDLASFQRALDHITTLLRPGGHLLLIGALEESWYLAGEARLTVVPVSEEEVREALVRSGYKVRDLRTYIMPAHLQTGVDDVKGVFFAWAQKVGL

[19] = target: Cytochrome P450 2D6 (Homo sapiens) (UniProt P10635); assay: Cytochrome P450 family 2 subfamily D member 6 (CYP2D6) small molecule antagonists: luciferase biochemical (cell-free) qHTS assay (AID 1645840; active = well fitted curve in the direction sought with a large enough effect in the repeat runs; an effect the other way counts as inactive or inconclusive; note: nearly all actives have a fitted effect of over 55% in size; note: potency is the fitted concentration of half-maximal effect)
Chain of Cytochrome P450 2D6 (Homo sapiens) (P10635 whole entry, looked up): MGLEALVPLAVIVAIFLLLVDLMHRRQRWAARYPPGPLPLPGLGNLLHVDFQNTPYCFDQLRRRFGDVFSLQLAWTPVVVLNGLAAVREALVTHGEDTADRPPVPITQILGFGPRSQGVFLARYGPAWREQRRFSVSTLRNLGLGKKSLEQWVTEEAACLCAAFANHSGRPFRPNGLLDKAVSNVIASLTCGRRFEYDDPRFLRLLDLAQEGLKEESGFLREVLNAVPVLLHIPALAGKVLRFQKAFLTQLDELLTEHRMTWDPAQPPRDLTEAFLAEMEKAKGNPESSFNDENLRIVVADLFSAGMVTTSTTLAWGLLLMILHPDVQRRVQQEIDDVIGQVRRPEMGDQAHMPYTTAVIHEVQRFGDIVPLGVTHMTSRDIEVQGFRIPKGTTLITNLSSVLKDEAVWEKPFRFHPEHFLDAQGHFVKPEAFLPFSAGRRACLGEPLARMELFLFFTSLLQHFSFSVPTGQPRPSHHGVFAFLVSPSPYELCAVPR
How it was run: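 P450-Glo CYP2D6 system: proluciferin substrate converted by enzyme to luciferin, read by luminescence proportional to activity. Enzyme-substrate mix with compound 10 min at room temperature, then NADPH regeneration 1 h before detection reagent.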

[20] = target: Cytochrome P450 2C9 (Homo sapiens) (UniProt P11712); assay: Cytochrome P450 family 2 subfamily C member 9 (CYP2C9) small molecule antagonists: luciferase biochemical (cell-free) qHTS assay (AID 1645842; active = well fitted curve in the direction sought with a large enough effect in the repeat runs; an effect the other way counts as inactive or inconclusive; note: nearly all actives have a fitted effect of over 55% in size; note: potency is the fitted concentration of half-maximal effect)
Chain of Cytochrome P450 2C9 (Homo sapiens) (P11712 whole entry, looked up): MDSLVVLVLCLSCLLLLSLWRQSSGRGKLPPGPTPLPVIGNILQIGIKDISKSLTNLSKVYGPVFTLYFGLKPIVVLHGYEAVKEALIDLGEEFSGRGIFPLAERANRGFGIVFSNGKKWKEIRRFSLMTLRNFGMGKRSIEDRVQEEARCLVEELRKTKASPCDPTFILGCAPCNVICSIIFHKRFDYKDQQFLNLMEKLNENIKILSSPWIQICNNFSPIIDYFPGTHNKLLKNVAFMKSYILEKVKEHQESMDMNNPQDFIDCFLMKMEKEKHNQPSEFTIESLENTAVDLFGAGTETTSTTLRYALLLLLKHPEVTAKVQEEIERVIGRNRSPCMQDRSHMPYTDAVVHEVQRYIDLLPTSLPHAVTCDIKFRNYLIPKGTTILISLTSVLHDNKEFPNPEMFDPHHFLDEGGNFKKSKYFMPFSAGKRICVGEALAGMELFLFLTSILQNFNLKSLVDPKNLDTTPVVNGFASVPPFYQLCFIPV
How it was run: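 P450-Glo CYP2C9 system: proluciferin substrate with enzyme in mix containing 0.4% BSA, 10 min at room temperature, then NADPH regeneration solution added and incubated 1 h at 37C. Detection reagent stopped reaction; luminescence read after 20 min as RLU.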

[21] = measured here: PEO1 parental Z-AUC

CC(=O)OC[C@]12[C@H](OC(C)=O)C(=O)[C@@H]3[C@@H](O)[C@@]14O[C@@]3(C)COC(=O)c1cccnc1[C@@H](C)[C@H](C)C(=O)O[C@@H]([C@H](OC(C)=O)[C@@H]2OC(C)=O)[C@]4(C)O
inactive: Potency [1] | Potency [2] | outcome [3] | Potency [4] | outcome [5] inactive [at 17.4 µM] | Potency [6]

C#CC1(O)CCC2C3CCC4=CC(=O)CCC4=C3C=CC21C (configuration not stated)
active: Potency [7] 6.51 µM
inactive: Potency [1] | Potency [2] | outcome [3] | outcome [5] | Potency [6]

COC(=O)C12C(=O)C(C)(O)C(=O)C1(C)C(C)=CC1C3(C=O)CCC(OC(C)=O)C(C)(C)C3CCC12C (configuration not stated)
inactive: Potency [1] | Potency [2] | max response [3] -17.3% | max response [7] 6.36% | Potency [6]

C[C@@H]1CCC2[C@@H](C)C(=O)OC3O[C@@]4(C)CCC1[C@]32OO4 (some centres not stated)
inactive: Potency [8] | Potency [1] | Potency [2] | max response [3] -1.21% | max response [7] -7.11% | Potency [6]

COC(=O)[C@@]1(C)C(=O)C=C[C@]2(C)c3c(O)cc(C(C)C)cc3[C@H](O)[C@@H](OC(C)=O)C12 (some centres not stated)
inactive: Potency [8] | Potency [1] | Potency [2] | outcome [3] | Potency [4] | outcome [5] inactive [at 17.4 µM] | Potency [6]

C=C(CO)[C@@]12O[C@@H]1[C@@]1(C)C(=CC2=O)CC[C@@H](O)[C@@H]1C
inactive: Potency [8] | Potency [1] | Potency [2] | outcome [3] | outcome [5]
active: Potency [9] 12.9 µM | Potency [10] 12.9 µM | Potency [11] 23.1 µM

COc1cc2c(cc1O)C1(C)CCC(O)C(C)(C)C1CC2=O (configuration not stated)
inactive: Potency [12] | Potency [8] | Potency [9] | Potency [10] | Potency [2] | max response [11] -7.2% | outcome [3] | outcome [7] | outcome [5] | outcome [13] | Potency [6]

Cc1ncc(OC[C@@]2(c3cccc(F)c3)C[C@H]2C(=O)Nc2ccc(F)cn2)c(C)n1
inactive: Potency [9] | Z-AUC [14] -0.208 | max response [11] 4.45% | outcome [3] | outcome [5] | outcome [13]
-0.55: Z-AUC [14, 21]
0.108: Z-AUC ([14]; measured here: PEO4 Z-AUC)

C/C=C(\C)C(=O)OC1CC2C(CC=C3CC(OC4CC(OC)C(OC5CC(OC)C(OC6CC(OC)C(OC7CC(OC)C(O)C(C)O7)C(C)O6)C(C)O5)C(C)O4)CCC32C)C2(O)CCC(C(C)=O)C12C (configuration not stated)
inactive: outcome [12] inactive [at 9.29 µM] | Potency [8] | activity change, negative = thiol reactive [1] 0.247% [at 11.5 µM] | redox activity (% of DA3003) [2] 4.9% [at 11.5 µM] | outcome [3] | outcome [5] inactive [at 9.27 µM] | outcome [13] inactive [at 9.27 µM] | activity change, negative = cytotoxicity [6] -3.35% [at 11.6 µM]

CCCCOC(=O)c1ccnc2cc(C(OCCN3CCCCC3)c3ccccc3Cl)sc12 (configuration not stated)
active: Potency [9] 23 µM
-16.1%: activity [18]
6.41%: activity change, negative = inhibition [16]
inactive: Potency [8] | Potency [2] | outcome [3] | outcome [5] | Potency [6]
-22.8%: activity [17]
-6.9%: activity [15]

C[C@@H](CN1CCC2(CC1)C(=O)NCN2c1cccc(F)c1)NC(=O)c1ccc(Br)cc1
active: Potency [19] 4.77 µM | Potency [20] 9.52 µM | Potency [9] 11.5 µM
inactive: Potency [8] | Potency [1] | Potency [2] | Potency [4]

C[C@H](Nc1ncnc2nc[nH]c12)c1nc2ccc(F)cc2c(=O)n1-c1ccccc1
0.915: Z-AUC ([14]; measured here: PEO4 Z-AUC)
inactive: Potency [8] | Potency [1] | Potency [2] | Z-AUC [14] 0.252 | max response [7] -3.18% | Potency [6]
active: Potency [19] 15.1 µM | Potency [20] 12 µM
0.609: Z-AUC [14, 21]

C[C@]12CC[C@H](O)CC1=CC[C@@H]1C2CC[C@]2(C)[C@@H](C3=CC(=O)OC3)CC[C@]12O (some centres not stated)
inactive: Potency [8]
active: Potency [9] 3.19 µM | Potency [10] 4.5 µM

CCC1CC2CN3CCc4c([nH]c5ccccc45)C(C(=O)OC)(C2)C13 (configuration not stated)
inactive: Potency [12] | Potency [8] | Potency [9] | Potency [10] | Potency [2] | outcome [7]

Cc1[nH]c2ccc(Cl)cc2c1CCN(C)C
-3.11%: activity [18]
-1.82%: activity change, negative = inhibition [16]
active: Potency [19] 3.38 µM
inactive: Potency [8] | Potency [20] | Potency [9] | Potency [1] | Potency [2] | max response [7] 3.8% | outcome [13]
-4.68%: activity [17]
-4.16%: activity [15]

COc1cccc(NCC(F)Cn2c3ccc(Br)cc3c3cc(Br)ccc32)c1 (configuration not stated)
active: Potency [20] 7.56 µM | Potency [10] 20.5 µM | Potency [11] 13 µM | Potency [3] 8.2 µM | Potency [7] 18.4 µM | Potency [6] 14.1 µM
inactive: Potency [8] | Potency [19] | Potency [2]
